Experimental data reported in paper PMC7862700, “An all-to-all approach to the identification of sequence-specific readers for epigenetic DNA modifications on cytosine”.

How the values were obtained:
Experiment in all cases: DAPPL (digital affinity profiling via proximity ligation, sequencing); 10 mM Tris-HCl pH 7.5, 50 mM NaCl, 1 mM DTT, 4% glycerol, room temperature, 30 min; GST-TFs on glutathione beads, 16-mer random dsDNA library, 0.1% formaldehyde crosslink after washing; high values mean tight binding
Details in all cases: protein: recombinant; tags: N-terminal GST; dsDNA, one strand shown
FLI1 = molecular target: T1, FLI1 (Homo sapiens, UniProt Q01543 1-452)
T1 sequence: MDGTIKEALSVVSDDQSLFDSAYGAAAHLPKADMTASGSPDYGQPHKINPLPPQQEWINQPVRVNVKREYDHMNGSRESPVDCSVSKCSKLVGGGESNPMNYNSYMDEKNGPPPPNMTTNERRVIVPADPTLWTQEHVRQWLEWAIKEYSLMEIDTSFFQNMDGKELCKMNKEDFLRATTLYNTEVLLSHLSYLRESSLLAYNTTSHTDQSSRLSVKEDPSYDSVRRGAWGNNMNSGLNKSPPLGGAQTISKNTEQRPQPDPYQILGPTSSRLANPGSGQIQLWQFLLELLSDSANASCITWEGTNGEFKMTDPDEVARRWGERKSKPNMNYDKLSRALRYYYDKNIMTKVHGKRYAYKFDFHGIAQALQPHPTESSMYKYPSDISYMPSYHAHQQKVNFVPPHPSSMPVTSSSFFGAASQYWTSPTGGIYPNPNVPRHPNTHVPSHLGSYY
In short: (§1)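 Binding signal is given per hexamer as its read frequency for a factor divided by its frequency in the tag-only sample. GST-fused human transcription factors were expressed in yeast, captured on glutathione beads, barcoded with DNA and pooled with that sample, then incubated with 200 nmole of a 16-mer random double-stranded DNA library in Tris/NaCl/DTT/glycerol buffer for 30 min at room temperature. The pools were then washed, crosslinked, proximity-ligated, amplified by PCR and sequenced on an Illumina NextSeq500.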

GABPA = molecular target: T2, GABPA (Homo sapiens, UniProt Q06546 1-454)
T2 sequence: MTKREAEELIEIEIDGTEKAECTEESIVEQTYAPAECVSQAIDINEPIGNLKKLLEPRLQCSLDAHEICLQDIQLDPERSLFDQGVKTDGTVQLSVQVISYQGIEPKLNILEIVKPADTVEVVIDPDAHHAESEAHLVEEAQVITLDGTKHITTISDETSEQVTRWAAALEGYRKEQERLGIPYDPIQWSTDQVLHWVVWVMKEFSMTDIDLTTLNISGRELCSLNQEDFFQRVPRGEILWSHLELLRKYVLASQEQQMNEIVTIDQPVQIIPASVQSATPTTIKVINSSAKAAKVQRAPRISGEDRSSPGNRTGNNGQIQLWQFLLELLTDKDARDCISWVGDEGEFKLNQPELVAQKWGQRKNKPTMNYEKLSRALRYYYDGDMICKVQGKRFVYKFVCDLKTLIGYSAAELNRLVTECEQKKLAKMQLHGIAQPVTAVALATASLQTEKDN
In short: as §1

ERG = molecular target: T3, ERG (Homo sapiens, UniProt P11308 1-479)
T3 sequence: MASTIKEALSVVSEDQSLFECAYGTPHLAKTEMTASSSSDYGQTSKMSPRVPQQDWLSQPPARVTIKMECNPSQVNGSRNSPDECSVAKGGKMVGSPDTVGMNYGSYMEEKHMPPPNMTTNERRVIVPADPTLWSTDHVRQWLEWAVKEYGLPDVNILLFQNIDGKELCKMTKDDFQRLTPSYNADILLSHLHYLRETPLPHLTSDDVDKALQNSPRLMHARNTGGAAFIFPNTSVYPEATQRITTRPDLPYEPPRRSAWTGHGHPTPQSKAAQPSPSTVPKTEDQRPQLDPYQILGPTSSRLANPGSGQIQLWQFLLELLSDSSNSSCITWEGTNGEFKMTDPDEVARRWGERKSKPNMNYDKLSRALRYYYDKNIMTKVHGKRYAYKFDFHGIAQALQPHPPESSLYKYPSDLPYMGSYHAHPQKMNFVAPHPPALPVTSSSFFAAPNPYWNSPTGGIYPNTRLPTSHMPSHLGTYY
In short: as §1

ELF1 = ELF1 (Homo sapiens, UniProt P32519 1-619)
ELF1, sequence (P32519 whole entry): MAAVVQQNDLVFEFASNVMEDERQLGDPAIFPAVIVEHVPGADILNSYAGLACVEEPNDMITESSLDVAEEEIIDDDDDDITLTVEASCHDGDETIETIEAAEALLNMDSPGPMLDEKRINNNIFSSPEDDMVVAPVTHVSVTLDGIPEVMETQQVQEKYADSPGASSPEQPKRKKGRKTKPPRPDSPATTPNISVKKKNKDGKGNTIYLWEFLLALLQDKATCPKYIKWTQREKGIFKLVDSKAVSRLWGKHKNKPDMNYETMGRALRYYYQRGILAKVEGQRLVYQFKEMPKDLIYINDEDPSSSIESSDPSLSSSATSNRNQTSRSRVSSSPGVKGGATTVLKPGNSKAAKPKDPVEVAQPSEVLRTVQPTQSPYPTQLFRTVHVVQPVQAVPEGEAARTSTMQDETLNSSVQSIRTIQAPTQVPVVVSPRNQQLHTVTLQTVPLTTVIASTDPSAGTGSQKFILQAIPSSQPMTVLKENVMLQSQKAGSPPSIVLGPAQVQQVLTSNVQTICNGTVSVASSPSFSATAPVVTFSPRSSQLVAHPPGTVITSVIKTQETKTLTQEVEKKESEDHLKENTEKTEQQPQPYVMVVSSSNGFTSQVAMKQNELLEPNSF
In short: as §1

EHF = molecular target: T4, EHF (Homo sapiens, UniProt Q9NZC4 1-300)
T4 sequence: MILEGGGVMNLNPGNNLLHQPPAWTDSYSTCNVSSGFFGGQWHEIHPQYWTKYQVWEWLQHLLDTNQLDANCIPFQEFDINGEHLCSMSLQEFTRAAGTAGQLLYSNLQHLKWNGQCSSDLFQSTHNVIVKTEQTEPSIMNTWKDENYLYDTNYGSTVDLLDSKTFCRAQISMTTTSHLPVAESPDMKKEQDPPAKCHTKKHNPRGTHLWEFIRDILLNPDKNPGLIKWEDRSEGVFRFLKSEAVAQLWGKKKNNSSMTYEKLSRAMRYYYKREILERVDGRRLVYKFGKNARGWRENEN
In short: as §1

SPI1 = SPI1 (Homo sapiens, UniProt P17947 1-270)
In short: as §1

SPIB = SPIB (Homo sapiens, UniProt Q01892 1-262)
SPIB, sequence (Q01892 whole entry): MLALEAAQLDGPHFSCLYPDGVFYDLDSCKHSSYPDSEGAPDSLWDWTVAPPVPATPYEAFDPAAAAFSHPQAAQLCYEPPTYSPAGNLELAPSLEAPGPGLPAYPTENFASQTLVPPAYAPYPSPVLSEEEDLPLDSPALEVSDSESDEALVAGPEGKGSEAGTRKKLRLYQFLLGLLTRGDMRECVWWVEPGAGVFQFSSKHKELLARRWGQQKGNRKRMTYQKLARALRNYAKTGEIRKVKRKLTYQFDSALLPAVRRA
In short: as §1

ELK3 = molecular target: T5, ELK3 (Homo sapiens, UniProt P41970 1-407)
T5 sequence: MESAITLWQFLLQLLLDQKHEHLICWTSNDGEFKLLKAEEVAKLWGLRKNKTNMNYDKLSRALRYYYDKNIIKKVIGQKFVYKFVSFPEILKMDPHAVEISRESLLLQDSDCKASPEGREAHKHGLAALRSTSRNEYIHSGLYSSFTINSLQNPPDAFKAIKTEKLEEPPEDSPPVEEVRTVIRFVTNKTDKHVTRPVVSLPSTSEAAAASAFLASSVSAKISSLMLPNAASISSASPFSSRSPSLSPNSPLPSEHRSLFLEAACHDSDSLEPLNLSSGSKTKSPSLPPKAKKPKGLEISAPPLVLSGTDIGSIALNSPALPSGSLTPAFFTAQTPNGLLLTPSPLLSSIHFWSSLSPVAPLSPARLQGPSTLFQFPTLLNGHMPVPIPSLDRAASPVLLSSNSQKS
In short: as §1

FEV = molecular target: T6, FEV (Homo sapiens, UniProt Q99581 1-238)
T6 sequence: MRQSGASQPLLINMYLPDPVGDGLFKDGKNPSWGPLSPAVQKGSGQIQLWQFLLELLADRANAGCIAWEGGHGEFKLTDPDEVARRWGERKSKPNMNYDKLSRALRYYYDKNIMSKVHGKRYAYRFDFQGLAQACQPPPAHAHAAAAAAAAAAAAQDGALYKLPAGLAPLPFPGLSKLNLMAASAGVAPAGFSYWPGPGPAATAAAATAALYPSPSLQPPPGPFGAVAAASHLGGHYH
In short: as §1

ETV5 = ETV5 (Homo sapiens, UniProt P41161 1-510)
ETV5, sequence (P41161 whole entry): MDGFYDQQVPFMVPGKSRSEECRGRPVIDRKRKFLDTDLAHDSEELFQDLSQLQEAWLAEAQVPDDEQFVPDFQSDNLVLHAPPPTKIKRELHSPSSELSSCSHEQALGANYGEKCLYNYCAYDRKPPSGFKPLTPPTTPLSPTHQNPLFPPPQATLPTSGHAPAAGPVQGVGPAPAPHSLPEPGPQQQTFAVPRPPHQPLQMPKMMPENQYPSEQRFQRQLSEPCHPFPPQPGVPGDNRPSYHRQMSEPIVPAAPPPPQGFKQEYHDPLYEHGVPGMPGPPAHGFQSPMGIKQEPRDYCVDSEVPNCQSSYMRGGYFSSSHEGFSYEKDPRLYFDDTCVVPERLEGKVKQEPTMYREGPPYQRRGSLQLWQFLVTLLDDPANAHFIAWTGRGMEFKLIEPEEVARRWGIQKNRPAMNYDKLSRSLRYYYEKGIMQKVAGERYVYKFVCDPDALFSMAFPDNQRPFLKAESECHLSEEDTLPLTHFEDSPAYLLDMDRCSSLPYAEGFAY
In short: as §1

SPIC = molecular target: T7, SPIC (Homo sapiens, UniProt Q8N5J4 1-248)
T7 sequence: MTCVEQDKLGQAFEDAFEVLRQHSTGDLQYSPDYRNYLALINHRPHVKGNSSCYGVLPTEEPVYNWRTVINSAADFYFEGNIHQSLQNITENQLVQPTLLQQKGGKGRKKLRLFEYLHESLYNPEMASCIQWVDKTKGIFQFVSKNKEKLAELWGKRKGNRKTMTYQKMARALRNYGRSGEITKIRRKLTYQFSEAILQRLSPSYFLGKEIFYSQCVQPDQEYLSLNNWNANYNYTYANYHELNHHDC
In short: as §1

ELF4 = ELF4 (Homo sapiens, UniProt Q99607 1-663)
ELF4, sequence (Q99607 whole entry): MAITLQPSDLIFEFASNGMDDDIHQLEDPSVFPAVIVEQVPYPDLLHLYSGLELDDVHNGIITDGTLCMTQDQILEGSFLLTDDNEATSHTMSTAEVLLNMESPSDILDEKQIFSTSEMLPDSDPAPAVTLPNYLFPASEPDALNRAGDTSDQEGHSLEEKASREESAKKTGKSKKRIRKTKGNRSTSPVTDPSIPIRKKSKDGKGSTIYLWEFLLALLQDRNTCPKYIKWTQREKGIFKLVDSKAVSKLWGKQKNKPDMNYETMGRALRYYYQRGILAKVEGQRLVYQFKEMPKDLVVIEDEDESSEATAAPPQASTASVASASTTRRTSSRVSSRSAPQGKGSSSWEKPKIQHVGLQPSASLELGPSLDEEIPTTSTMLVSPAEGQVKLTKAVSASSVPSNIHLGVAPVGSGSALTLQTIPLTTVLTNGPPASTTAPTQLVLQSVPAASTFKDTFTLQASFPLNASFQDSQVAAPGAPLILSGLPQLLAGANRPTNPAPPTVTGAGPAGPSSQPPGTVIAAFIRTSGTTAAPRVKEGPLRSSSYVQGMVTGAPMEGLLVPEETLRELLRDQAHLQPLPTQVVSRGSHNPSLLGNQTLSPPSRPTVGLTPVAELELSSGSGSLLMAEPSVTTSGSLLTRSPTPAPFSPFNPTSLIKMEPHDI
In short: as §1

ETV1 = ETV1 (Homo sapiens, UniProt P50549 1-477)
ETV1, sequence (P50549 whole entry): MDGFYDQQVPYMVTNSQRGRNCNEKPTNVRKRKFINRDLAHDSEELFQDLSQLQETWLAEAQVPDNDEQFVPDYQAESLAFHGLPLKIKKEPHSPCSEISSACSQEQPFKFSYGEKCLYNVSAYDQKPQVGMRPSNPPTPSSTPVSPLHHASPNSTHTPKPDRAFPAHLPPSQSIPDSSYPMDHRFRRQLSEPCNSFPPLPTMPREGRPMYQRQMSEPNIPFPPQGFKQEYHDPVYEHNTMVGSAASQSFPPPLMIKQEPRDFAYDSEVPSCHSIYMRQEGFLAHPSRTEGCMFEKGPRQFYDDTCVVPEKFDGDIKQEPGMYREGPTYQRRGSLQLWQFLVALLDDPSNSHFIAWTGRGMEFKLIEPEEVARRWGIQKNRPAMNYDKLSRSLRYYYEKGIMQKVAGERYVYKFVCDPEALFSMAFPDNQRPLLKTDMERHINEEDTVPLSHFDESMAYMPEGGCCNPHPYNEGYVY
In short: as §1

ERF = molecular target: T8, ERF (Homo sapiens, UniProt P50548 1-548)
T8 sequence: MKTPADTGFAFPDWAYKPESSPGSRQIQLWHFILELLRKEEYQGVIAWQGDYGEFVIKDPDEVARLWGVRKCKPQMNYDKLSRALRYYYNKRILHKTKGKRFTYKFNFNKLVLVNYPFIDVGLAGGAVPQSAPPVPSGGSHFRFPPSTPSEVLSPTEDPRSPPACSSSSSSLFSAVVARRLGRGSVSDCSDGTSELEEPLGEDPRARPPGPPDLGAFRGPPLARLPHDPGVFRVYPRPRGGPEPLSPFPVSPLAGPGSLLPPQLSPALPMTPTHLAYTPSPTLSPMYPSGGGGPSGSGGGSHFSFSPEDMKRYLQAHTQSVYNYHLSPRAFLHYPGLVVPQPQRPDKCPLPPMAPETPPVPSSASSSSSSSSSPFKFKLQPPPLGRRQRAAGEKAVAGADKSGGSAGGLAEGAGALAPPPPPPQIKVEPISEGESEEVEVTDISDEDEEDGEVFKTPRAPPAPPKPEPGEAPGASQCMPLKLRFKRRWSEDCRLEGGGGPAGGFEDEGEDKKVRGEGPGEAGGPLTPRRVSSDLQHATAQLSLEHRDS
In short: as §1

ETV3L = molecular target: T9, ETV3L (Homo sapiens, UniProt Q6ZN32 1-361)
T9 sequence: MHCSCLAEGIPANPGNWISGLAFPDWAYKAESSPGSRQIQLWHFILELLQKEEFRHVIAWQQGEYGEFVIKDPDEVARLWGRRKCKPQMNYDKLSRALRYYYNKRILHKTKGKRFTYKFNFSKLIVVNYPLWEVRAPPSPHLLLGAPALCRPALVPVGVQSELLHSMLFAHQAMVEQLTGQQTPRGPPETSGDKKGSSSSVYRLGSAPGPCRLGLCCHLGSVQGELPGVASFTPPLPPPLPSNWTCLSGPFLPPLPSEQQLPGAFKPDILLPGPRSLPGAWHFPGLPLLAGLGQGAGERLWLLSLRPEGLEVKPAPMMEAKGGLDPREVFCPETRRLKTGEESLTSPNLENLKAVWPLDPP
In short: as §1

ETS2 = molecular target: T10, ETS2 (Homo sapiens, UniProt P15036 1-469)
T10 sequence: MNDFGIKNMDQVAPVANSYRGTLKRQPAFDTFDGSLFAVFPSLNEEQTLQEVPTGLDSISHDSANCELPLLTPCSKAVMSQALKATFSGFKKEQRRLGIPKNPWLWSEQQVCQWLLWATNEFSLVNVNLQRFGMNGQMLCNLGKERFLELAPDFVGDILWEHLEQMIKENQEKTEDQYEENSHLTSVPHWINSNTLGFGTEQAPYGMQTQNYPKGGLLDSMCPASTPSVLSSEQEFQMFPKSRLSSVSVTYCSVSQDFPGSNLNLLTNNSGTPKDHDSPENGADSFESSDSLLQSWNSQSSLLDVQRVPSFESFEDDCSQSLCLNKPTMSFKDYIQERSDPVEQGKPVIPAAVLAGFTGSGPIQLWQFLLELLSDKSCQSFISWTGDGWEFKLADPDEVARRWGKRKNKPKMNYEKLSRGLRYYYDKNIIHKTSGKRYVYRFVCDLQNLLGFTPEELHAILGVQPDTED
In short: as §1

ELF5 = molecular target: T11, ELF5 (Homo sapiens, UniProt Q9UKW6-2 1-255)
T11 sequence: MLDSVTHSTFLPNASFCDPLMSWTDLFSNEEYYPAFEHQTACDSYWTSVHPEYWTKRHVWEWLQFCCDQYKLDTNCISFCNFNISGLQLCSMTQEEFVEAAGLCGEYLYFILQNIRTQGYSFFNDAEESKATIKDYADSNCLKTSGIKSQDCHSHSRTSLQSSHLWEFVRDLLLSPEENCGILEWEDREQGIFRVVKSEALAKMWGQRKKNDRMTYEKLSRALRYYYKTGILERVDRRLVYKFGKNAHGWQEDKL
In short: as §1

ETV3 = molecular target: T12, ETV3 (Homo sapiens, UniProt P41162-2 1-143)
T12 sequence: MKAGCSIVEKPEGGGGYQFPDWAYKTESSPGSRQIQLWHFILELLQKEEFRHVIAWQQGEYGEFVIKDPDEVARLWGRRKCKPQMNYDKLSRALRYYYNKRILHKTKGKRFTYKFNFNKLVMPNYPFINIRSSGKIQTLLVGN
In short: as §1

ETV6 = ETV6 (Homo sapiens, UniProt P41212 1-452)
ETV6, sequence (P41212 whole entry): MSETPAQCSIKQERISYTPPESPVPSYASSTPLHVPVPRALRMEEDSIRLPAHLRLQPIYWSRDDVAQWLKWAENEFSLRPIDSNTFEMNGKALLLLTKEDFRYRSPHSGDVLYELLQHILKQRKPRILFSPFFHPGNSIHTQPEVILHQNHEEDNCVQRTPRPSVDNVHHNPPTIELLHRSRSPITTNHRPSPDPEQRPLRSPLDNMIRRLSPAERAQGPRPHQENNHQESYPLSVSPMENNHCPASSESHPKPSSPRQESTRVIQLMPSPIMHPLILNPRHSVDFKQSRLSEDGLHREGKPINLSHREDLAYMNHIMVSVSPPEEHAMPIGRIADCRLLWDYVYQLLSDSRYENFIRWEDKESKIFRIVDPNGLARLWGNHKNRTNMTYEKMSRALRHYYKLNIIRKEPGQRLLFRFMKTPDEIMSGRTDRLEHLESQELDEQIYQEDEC
In short: as §1

## ATACCG
FLI1
  binding signal: 1.16 fold enrichment (6-mer frequency, TF over GST control)
GABPA
  binding signal: 1.02 fold enrichment (6-mer frequency, TF over GST control)
ERG
  binding signal: 1.16 fold enrichment (6-mer frequency, TF over GST control)
ELF1
  binding signal: 1.11 fold enrichment (6-mer frequency, TF over GST control)
EHF
  binding signal: 1.12 fold enrichment (6-mer frequency, TF over GST control)
SPI1
  binding signal: 1.06 fold enrichment (6-mer frequency, TF over GST control)
SPIB
  binding signal: 1.12 fold enrichment (6-mer frequency, TF over GST control)
ELK3
  binding signal: 1.15 fold enrichment (6-mer frequency, TF over GST control)
FEV
  binding signal: 1.25 fold enrichment (6-mer frequency, TF over GST control)
ETV5
  binding signal: 1.1 fold enrichment (6-mer frequency, TF over GST control)
SPIC
  binding signal: 1.05 fold enrichment (6-mer frequency, TF over GST control)
ELF4
  binding signal: 1.12 fold enrichment (6-mer frequency, TF over GST control)
ETV1
  binding signal: 1.14 fold enrichment (6-mer frequency, TF over GST control)
ERF
  binding signal: 1.08 fold enrichment (6-mer frequency, TF over GST control)
ETV3L
  binding signal: 1.1 fold enrichment (6-mer frequency, TF over GST control)
ETS2
  binding signal: 1.11 fold enrichment (6-mer frequency, TF over GST control)
ELF5
  binding signal: 1.13 fold enrichment (6-mer frequency, TF over GST control)
ETV3
  binding signal: 1.2 fold enrichment (6-mer frequency, TF over GST control)
ETV6
  binding signal: 1.09 fold enrichment (6-mer frequency, TF over GST control)
